Screens: PubChem BioAssay, National Center for Advancing Translational Sciences (NCATS)
Sampled rows, rich in hits. Any-hit rate of the full collection: about 12%.
JMJD2A Tudor inh – inhibitors of human JMJD2A Tudor domain | O75164 | AlphaScreen JMJD2A-Tudor / H3K4me3 peptide binding | AID 504339 | actives 4.4% (n = 390,000) | Potency, µM (titrated, usually from 114 µM), without a hit: at the highest dose activity change, negative = inhibition, usual class: inhibitors; also: % is scaled to controls: 0 for no effect and ±100 for the full control effect; nearly all actives have a fitted effect of over 50% in size
HP1b chromo inh – inhibitors of HP1-beta chromodomain binding to methylated histone tails; P83916; AlphaScreen HP1-beta / biotin-H3K9me3 peptide binding; Potency, µM (doses to about 114 µM), for inactives: top-dose activity change, negative = inhibition, hits mostly inhibitors; actives 0.56% (n = 390,000); also: nearly all actives have a fitted effect of over 70% in size
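AlphaScreen: HP1-beta (50 nM) preformed 30 min with biotin-H3(1-18)K9me3 peptide (50 nM) in PBS pH 7.4, 0.01% Tween-20. Compound added for 30 min at RT, then streptavidin donor/nickel chelate acceptor beads (10 ug/mL) for 30 min.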
G9a inh – blocks human histone lysine methyltransferase G9a; Q96KQ7; G9a H3K9 monomethylation, AlphaScreen, 2 h; Potency, µM (series often up to 102 µM), for the others: at the highest dose activity, negative = inhibition, most hits filed as inhibitors; actives 8.8% (n = 350,000); also: % is scaled to controls: 0 for no effect and ±100 for the full control effect; nearly all actives have a fitted effect of over 75% in size
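Signal arises when biotinylated H3K9 peptide, once monomethylated, bridges streptavidin donor and antibody-captured acceptor beads. Enzyme at 20 nM was preincubated 15 min with test compounds; peptide 500 nM and SAM 20 uM then reacted for 2 h.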
PLK1 PBD block – inhibitors of human PLK1 polo-box domain binding; Potency, µM, inactives show max response, negative = inhibition, hits mostly inhibitors; AID 720504; actives 2.8% (n = 360,000); Plk1 PBD binding of FITC phosphopeptide, fluorescence polarization; P53350; also: series mostly up to about 57 µM; % is scaled to controls: 0 for no effect and ±100 for the full control effect; nearly all actives have a fitted effect of over 65% in size
BAZ2B inh – blocks human BAZ2B | Q9UIF8 | AlphaScreen BAZ2B-H3K14Ac peptide displacement | Potency, µM (highest dose often 114 µM), inactives show at the highest dose activity change, negative = inhibition, actives largely listed as inhibitors | actives 4.4% (n = 360,000); also: % is scaled to controls: 0 for no effect and ±100 for the full control effect; nearly all actives have a fitted effect of over 60% in size
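BAZ2B (50 nM) with biotin-H3(5-23)K14Ac peptide (50 nM) in PBS pH 7.4, 0.01% Tween-20, preformed 30 min, then compound 30 min at room temperature; top concentration 110uM. AlphaScreen streptavidin donor/nickel chelate acceptor beads (10 ug/mL final), 20 min dark, signal read.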
Sfp inh – inhibitors of Bacillus subtilis Sfp phosphopantetheinyl transferase | actives 3.5% (n = 310,000) | Potency, µM, for inactives: largest response in the series, negative = inhibition, most hits filed as inhibitors | AID 1490 | Biochemical Sfp PPTase activity, qHTS;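 also: the enzyme is Sfp with the accession as filed and its product quenches rhodamine fluorescence; 0% = enzyme reaction without inhibitor and -100% = no enzyme wells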
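Fluorescence-quenching assay: 15 nM Sfp-PPTase preincubated 15 min at room temperature with compound, then 5 uM rhodamine-CoA and 12.5 uM BHQ-2-labelled YbbR peptide added. Fluorescence (ex 525/em 598 nm) read at start and after 30 min; difference gives rate.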
Numbers without * were called inactive; ? = inconclusive; nt = no result given; [ ] = dose if it differs, or a comment. Calls follow the shape of the dose curve; as a rule, active = well fitted curve in the direction sought with a large enough effect; inconclusive = small, poorly fitted or top-dose-only effect, or another doubt; inactive = no such curve, though single readings can be large; an effect the other way counts as inactive or inconclusive. Potency is read from the fitted curve at half-maximal effect.

SMILES	JMJD2A Tudor inh	HP1b chromo inh	G9a inh	PLK1 PBD block	BAZ2B inh	Sfp inh
c1ccc(COc2ccc(OCCCCN3CCCCC3)cc2)cc1	7.1µM*	-38%	8.9µM*	0%	40µM*	-33%
O=[N+]([O-])c1ccc2nc(NS(=O)(=O)c3ccc(F)cc3)sc2c1	-20%	16%	79µM*	?	-11%	-3%
COC(=O)C1=C(N)OC2=C(C(=O)CC(C)(C)C2)C1c1ccoc1 (centres undefined)	-34%[11.4 µM]	?	?	4.7µM*	nt	18%
CCc1ccc2[nH]c(=O)c(CN(Cc3cccs3)Cc3nnnn3Cc3ccccc3)cc2c1	-27%[57.1 µM]	13%[57 µM]	nt	nt	nt	nt
Cc1cccc(N2CC(C(=O)Nc3nnc(SCc4ccccn4)s3)CC2=O)c1 (centres undefined)	-35%	37%	10µM*	?	?	?
Cc1cc(C)n(-c2ccc(C(=O)N3CCN(S(=O)(=O)c4ccc(Cl)cc4)CC3)cc2)n1	-27%	20%	?	-6%	3%	nt
Cn1c2ccccc2c2c(C(=O)N3CCN(c4ccc(F)cc4)CC3)cn(C3CCCCC3)c(=O)c21	?	26%	?	nt	-1%	nt
Cc1cc(C)cc(NC(=O)CSc2nnc(CNC(=O)c3c(F)cccc3Cl)o2)c1	-9%	68%	39%[59 µM]	nt	36%	nt
COC(=O)NC(NC(=S)Nc1ccc([N+](=O)[O-])cc1)C(Cl)(Cl)Cl (centres undefined)	?	-10%	10µM*	-13%	-13%	-5%
CN1C/C(=C\c2ccc(N3CCOCC3)cc2)C(=O)/C(=C/c2ccc(N3CCOCC3)cc2)C1	?	?	?	30%	50µM*	-19%
Cc1ccc2c(c1)S/C(=C/c1ccc[n+](CCO)c1)N2C	?	18%	?	-4%	-18%	-1%
CCSc1ncc(Cl)c(C(=O)Nc2ccc(S(=O)(=O)N3CCCCC3CC)cc2)n1 (centres undefined)	-20%	18%	-28%[59 µM]	nt	-19%	nt
COC(=O)/C=C/c1ccsc1NC(C)=O	-6%	34%	?	-9%	-26%	50µM*
O=C(CSc1nc2ccccc2c(=O)n1Cc1ccco1)c1ccc(F)cc1	-6%	14%	-5%	-10%	7%	32µM*
Cc1noc(C)c1-c1csc(N2CCC(C(N)=O)CC2)n1	?	36%	6%[12.7 µM]	nt	-1%	nt
O=C(COc1cccc(Oc2ccccc2)c1)Nc1ncccn1	-18%	36%	?	-13%	7%	-18%
COc1ccccc1-c1coc2c(CN3CCOCC3)c(O)ccc2c1=O	0%	50%	1%	7%	-3%	15%
CCCCCCCC1CC(/C(C)=N/NC(N)=O)OC1=O (centres undefined)	40µM*	6%	2%	12µM*	2%	25%
CC(C)C(OC(=O)C1=Cc2ccccc2OC1)C(=O)NCC1CCCO1 (centres undefined)	50µM*	?	nt	21µM*	nt	nt
CC(C)NCc1c(O)c(Br)cc2oc3c(c12)CCCC3	-35%	8%	?	-9%	5%	4%
CSc1nc(N)c2c(n1)N(C)C=NS2(=O)=O	-10%	-1%	nt	-9%	nt	nt
Cc1nc2ccc(S(=O)(=O)N(C)CC(=O)NCc3ccc4c(c3)OCO4)cc2s1	-8%	5%	10%[2.33 µM]	-11%	0%	19%
Oc1cc2c(cc1O)[C@@H](c1ccccc1)CNCC2	4%	29%	8.9µM*	0%	-7%	20µM*
COCCn1c(C(=O)N2CCCC2)cc2c1C[C@H]1CN(C(=O)c3ccccc3)[C@@](Cc3ccc(OC)cc3)(C(=O)OC)[C@@H]21	nt	nt	nt	nt	nt	7%
O=S(=O)(Nc1ccc2c(c1)nc1n2CCN(Cc2ccccc2)C1)c1ccc(Cl)cc1	-14%	57%	10µM*	-11%	nt	2%
SMILES	JMJD2A Tudor inh	HP1b chromo inh	G9a inh	PLK1 PBD block	BAZ2B inh	Sfp inh
Cc1cccc(N2CCN(C(=O)c3csc4ccccc34)CC2C)c1 (centres undefined)	?	-17%	50µM*	-7%	?	-18%
O=C(c1cccs1)N1CCN(Cc2ccccc2[N+](=O)[O-])CC1	?	?	11µM*	-14%	56µM*	-21%
COc1ccc(CN(Cc2ccc(C(=O)O)cc2)C(=S)Nc2ccccc2Cl)cc1OC	-9%	33%	-15%	-2%	-16%	?
COc1c(/C=N/Nc2ccc([N+](=O)[O-])cc2[N+](=O)[O-])c(C)nn1-c1ccccc1	-27%	-2%	81%[59 µM]	-3%	-22%	8%
CCN(CC)C(=O)CN1C(=O)/C(=C/c2ccccc2)SC1=S	-29%[11.4 µM]	1%	9%	27µM*	-3%	-15%
CCCc1cc(-c2n[nH]c(=S)n2-c2cccc(C)c2)cs1	?	-10%	3.5µM*	?	?	?
CCOC(=O)N1CCc2c(sc3c2c(=O)n(-c2ccc(F)cc2)c(=O)n3CC(=O)c2ccc(Cl)cc2)C1	1%	30%	4%[59 µM]	nt	-7%	nt
Cn1ncc2c(N3CCN(c4ccc(F)cc4)CC3)ncnc21	-26%	-6%	4%[59 µM]	nt	79µM*	nt
Cc1cc(C)cc(OCC(=O)N(C)CC(=O)Nc2ccc(N3CCOCC3)cc2)c1	-6%	24%	35µM*	-6%	5%	nt
Cc1ccccc1-c1noc(CSc2nc3ccccc3[nH]2)n1	9%	52%	-3%[59 µM]	nt	7%	nt
O=S(=O)(Nc1ncccn1)c1ccc(NC(=S)Nc2cccc(Cl)c2)cc1	nt	nt	-30%	nt	-13%	56µM*
O=C(/C=C/c1ccc(Cl)cc1)Nc1ccc(N2CCOCC2)cc1	?	-18%	-3%[59 µM]	24µM*	-11%	-1%
Cc1nc2c3cc(F)ccc3n(Cc3ccccc3F)c2s1	23%	-22%	-26%[59 µM]	?	50µM*	18µM*
COC(=O)c1cc(-c2cccc([N+](=O)[O-])c2)c2c(=O)[nH]c(=O)n(C)c2n1	-31%	4%	19%	30µM*	-6%	7%
Cc1nc(SCC(=O)Nc2ccc3c(c2)OCCO3)nc(C)c1C	-9%	56%	22µM*	?	-11%	?
CCSc1nc(C2CC2)cc(-c2cccs2)c1C#N	291%	162%	131%[59 µM]	-19%	213%	-10%
CN1CCC2(CC1)CCN(C(=O)c1ccncc1)CC2	nt	nt	3%[12.7 µM]	nt	nt	14%
COC(=O)C1=C(C)N(Cc2ccc(C)cc2)C(=O)/C1=C\c1ccc(O)c(OC)c1	25µM*	22µM*	19%[2.33 µM]	0%	50µM*	50µM*
CCc1noc(C)c1C(=O)N(CC)CC(=O)NCc1ccc(Cl)cc1	-12%	34%	18%[12.7 µM]	-19%	-3%	nt
c1ccc(C2[C@H]3CN(CC4CCCCC4)[C@H](c4ccccc4)C34CC2(c2cccnc2)C4)cc1 (some centres undefined)	-34%	32%	-50%[59 µM]	-9%	?	-4%
COc1ccc(C(=O)Nc2ccc(OC)c(OC)c2)cc1	-19%	14%	-26%[12.7 µM]	-6%	5%	20%
